In article PMC4336329 (PLoS ONE, 2015):
The whole screen tested about 310,000 compounds, of which about 14,000 (4.5%) showed an effect of 50% or more. Effects have a minus sign here. This excerpt belongs to a sample that is enriched for strong results.

Target: human ether-à-go-go-related gene (hERG) potassium channel (human, UniProt Q12809)
Assay: primary screen, population patch clamp on CHO cells stably expressing hERG; higher = less effect of the substance
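Also: peak tail current of the secondary pulse compared with the same well before compound.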

Chain of human ether-à-go-go-related gene (hERG) potassium channel (Q12809 whole entry, looked up): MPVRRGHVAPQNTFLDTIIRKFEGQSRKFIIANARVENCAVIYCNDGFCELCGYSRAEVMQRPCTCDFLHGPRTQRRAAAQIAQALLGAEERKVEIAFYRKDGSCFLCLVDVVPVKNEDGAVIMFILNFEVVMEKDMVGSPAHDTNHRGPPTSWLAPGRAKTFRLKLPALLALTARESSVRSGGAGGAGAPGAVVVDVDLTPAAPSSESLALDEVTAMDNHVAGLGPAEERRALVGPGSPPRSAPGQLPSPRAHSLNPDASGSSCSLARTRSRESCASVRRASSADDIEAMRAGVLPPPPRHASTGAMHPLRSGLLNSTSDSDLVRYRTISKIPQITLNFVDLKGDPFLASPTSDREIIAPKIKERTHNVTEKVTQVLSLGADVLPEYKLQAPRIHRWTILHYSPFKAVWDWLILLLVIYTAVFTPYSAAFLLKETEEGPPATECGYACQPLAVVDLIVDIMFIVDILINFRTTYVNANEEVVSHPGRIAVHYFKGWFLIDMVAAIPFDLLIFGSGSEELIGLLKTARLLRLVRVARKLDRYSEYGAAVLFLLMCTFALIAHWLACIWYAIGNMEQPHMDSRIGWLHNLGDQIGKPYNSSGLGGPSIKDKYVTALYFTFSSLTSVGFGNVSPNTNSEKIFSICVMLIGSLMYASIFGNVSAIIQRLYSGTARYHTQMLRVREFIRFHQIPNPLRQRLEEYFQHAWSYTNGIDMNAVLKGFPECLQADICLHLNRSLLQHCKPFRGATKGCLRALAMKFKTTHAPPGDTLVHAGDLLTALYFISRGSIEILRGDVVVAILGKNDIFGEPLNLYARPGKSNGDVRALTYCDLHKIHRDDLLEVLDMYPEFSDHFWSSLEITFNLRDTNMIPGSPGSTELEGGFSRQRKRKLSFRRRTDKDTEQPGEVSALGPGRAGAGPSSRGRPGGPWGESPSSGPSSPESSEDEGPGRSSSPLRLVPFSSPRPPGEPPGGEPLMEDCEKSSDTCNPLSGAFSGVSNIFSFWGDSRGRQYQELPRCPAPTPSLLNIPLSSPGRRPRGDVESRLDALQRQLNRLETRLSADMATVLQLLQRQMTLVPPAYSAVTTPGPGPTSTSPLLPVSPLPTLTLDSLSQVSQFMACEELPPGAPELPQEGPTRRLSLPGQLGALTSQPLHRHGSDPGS

SMILES | hERG current change (%, negative = inhibition) at 10uM
CCOc1ccc2nc(N3CCOCC3)nc(C)c2c1 | 3.2%
N=c1c2c3c(sc2ncn1CCCO)CCCC3 | -19.5%
OCCC1CN(Cc2ccc3nonc3c2)CCN1Cc1ccsc1 (centres unmarked) | -66.1%
COc1ccc(S(=O)(=O)N2CCCC(C(=O)NCc3ccc(F)cc3)C2)cc1 (centres unmarked) | 6.39%
O=C(NC1CC2CCCC(C1)N2Cc1cccs1)N1CCOCC1 (centres unmarked) | -6.2%
N#CC(C#N)=NNc1ccc([N+](=O)[O-])cc1 | -2.55%
O=C(CSc1nc2nn(-c3ccccc3)c(=O)c-2c2n1CCCCC2)NCCCc1ccccc1 | -63.1%
CC1(CCc2ccccc2)NC(=O)N(Cc2nnc(-c3ccccc3Br)o2)C1=O (centres unmarked) | -26%
CCn1cc(C(=O)O)c(=O)c2cc(F)c(N3CCN(C(=S)NC(=O)c4ccccc4)CC3)cc21 | 13.7%
O=C(Nc1ccc(Oc2ccccc2)cc1)C1CCN(c2c3c(nc4ncnn24)CCC3)CC1 | -55.6%
CC1CCN(CCCCOc2cccc(Br)c2)CC1.O=C(O)C(=O)O | -69%
CCN1C(=NCCOC)N[C@@H](c2cccc(F)c2)C(C(=O)OC)=C1C | -14.3%
Cc1ccc(SCC(=O)Nc2oc(C)c3c(C)n[nH]c(=O)c23)cc1C | -27.6%
O=C(c1cc(C2CC2)nc2ccccc12)N1N=C(C(F)F)CC1(O)C(F)F (centres unmarked) | -18.3%
COc1cc(OC)c(NS(=O)(=O)c2cc(C(=O)OC(C)C(=O)NC3CC3)c(Cl)cc2Cl)cc1Cl (centres unmarked) | -37%
CN(C)CCOCCOc1ccc(Cl)c2ccccc12.O=C(O)C(=O)O | -44.5%
O=C1N[C@@H](Cc2cn(S(=O)(=O)c3ccccc3)c3ccccc23)C(=O)N[C@H]1Cc1ccccc1 | 14.9%
BrC(=C\c1ccccc1)/C=N/N1CCN(Cc2ccccc2)CC1 | 4.34%
COC(=O)c1nn(-c2cccc(Cl)c2)ccc1=O | 6.98%
CCCNC(=O)C1(CC2CC(c3ccccc3)=NO2)CCN(C(=O)C2CCCC2)CC1 (centres unmarked) | -41.8%
COCCCNc1nc2c(c(=O)[nH]c(=O)n2C)n1CC(O)COc1cccc(C)c1 (centres unmarked) | -2.66%
Cc1cc(C)n2nc(C(=O)Nc3cccc(S(=O)(=O)N4CCCC4)c3)nc2n1 | -2.92%
Clc1ccc(-c2nc3ccncc3[nH]2)cc1 | -17.3%
CSc1cc(C)nc(N(C)C(C)=O)n1 | 27.1%
O=C(Nc1ccccc1)/C(=C\c1cccs1)NC(=O)c1ccccc1 | 9.9%
O=C(OCC1OC(n2ncc(=O)[nH]c2=O)C(OC(=O)c2ccccc2)C1OC(=O)c1ccccc1)c1ccccc1 (centres unmarked) | 14.6%
COc1cc2c(cc1NC(=O)c1cc(-c3cccnc3)nc3ccc(C)cc13)oc1ccccc12 | 8.86%

SMILES | hERG current change (%, negative = inhibition) at 10uM
O=C(CSC1=NCCS1)Nc1ccc(S(=O)(=O)NC2CCCCC2)cc1 | -8.65%
COc1ccc(OC)c2c1C(=O)c1ccccc1C2=O | -5.81%
COc1ccc(-n2c(Cc3cccn3C)nnc2SCC(=O)NCc2ccco2)cc1 | -12.9%
Cc1n[nH]c(=O)c2c(NC(=O)CSc3nc4ccccc4c(=O)n3-c3ccc(OC(F)F)cc3)oc(C)c12 | -59.2%
O=[N+]([O-])c1cc(C(F)(F)F)ccc1NC1CCN(Cc2ccccc2)C1 (centres unmarked) | -66.6%
COc1ccc(C(C(=O)NC(C)(C)C)N(Cc2cccnc2)C(=O)CCC(=O)Nc2cc(C)on2)cc1 (centres unmarked) | 10.9%
COc1cc(NC(=O)c2cc3ccccc3o2)c(OC)cc1Cl | 16.3%
COCCNC(=O)/C(C#N)=C/c1cccc(/C=C(\C#N)C(=O)NCCOC)c1 | 0.707%
COc1ccc(CN(CC2CCCO2)C(=O)CN2C(=O)COc3ccccc32)cc1OC (centres unmarked) | -15.8%
COc1ccc(C(=O)NCC(=O)OC2CCCCC2=O)cc1 (centres unmarked) | -13.5%
CCCC(=O)Nc1ccc(-c2cn3cccnc3n2)cc1 | 3.08%
CC1(C)C(=O)Nc2ccccc2N1C(=O)COC(=O)Cc1c(F)cccc1Cl | -50.1%
COC(=O)C(C#N)c1nc2ccccc2nc1N1CCCC1 (centres unmarked) | -0.357%
Cc1cc(=O)n2nc(N3CCC(C(=O)NC(C)c4ccccc4)CC3)sc2n1 (centres unmarked) | 5.85%
CCCCOC1CC(c2ccc(OCc3ccc(OC)cc3)c(OC)c2)N(C)O1 (centres unmarked) | 3.47%
Cc1ccc(C)c2c(SC(C)C(=O)NCc3ccco3)nc(-c3ccccc3)nc12 (centres unmarked) | -64.7%
Cc1[nH]n(-c2ccc([N+](=O)[O-])cc2)c(=O)c1C=NCCc1c[nH]c2ccccc12 | 13.2%
O=C(CSc1nc(-c2cccs2)nc2ccccc12)NC1CCS(=O)(=O)C1 (centres unmarked) | 6.45%
Cc1cccc(NC(=O)C2CCN(C(=O)c3ccccc3C)CC2)n1 | -17.6%
COc1ccc(C(=O)Nc2ccnn2C2CCN(C(C)CSC)CC2)cc1 (centres unmarked) | 1.28%
COc1cc(CNc2nc(C)c([N+](=O)[O-])c(C)c2C#N)cc(OC)c1 | 10.8%
CNc1cc(NS(=O)(=O)c2ccc(N)cc2)nc(NC)n1.Cl | -61.4%
O=C(O)CCCC(=O)Nc1cccc(-c2nc3ccccc3[nH]2)c1 | 34.1%
Cc1ccc(Cl)c(OCC(=O)NC2CCN(Cc3ccccc3)CC2)c1 | -115%
CN(C)CCCN(C(=O)CCSc1ccccc1)c1nc2cc3c(cc2s1)OCO3.Cl | -48.2%
Br.C=CCN1CCc2cccc3c2[C@H]1Cc1ccc(O)c(O)c1-3 | -19.3%
